# Reference: PubChem BioAssay (NCATS)
# Values joined by “and” are separate entries in the source; they are usually repeats but may differ in a detail not shown here. Equal entries are not always repeated. Results filed as inconclusive are left out. Values without a mark were called inactive. Active and inactive are the calls of the source. Calls come from the whole dose curve; as a rule, active = well fitted inhibition curve with a large enough effect; inconclusive = small, poorly fitted or top-dose-only effect; inactive = flat fitted curve, though single readings scatter.
# Key:
# [1] = tested on: CRL-7250; assay: Cytotoxic Profiling of Annotated Libraries Using Quantitative High-Throughput Screening (AID 1296008); details: Five cell lines viability, CellTiter-Glo ATP luminescence, 48-72 h; max response: hits give low values
# Method in brief: (§1)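 Cells exposed to compounds for 48 or 72 hr at 37 degrees Celsius. Viability read as ATP-coupled luminescence with CellTiter-Glo after 10 min at room temperature.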
# [2] = tested on: HEK293; assay: as above; details: Five cell lines viability, CellTiter-Glo ATP luminescence, 48-72 h; max response: hits give low values
# Method in brief: as §1
# [3] = tested on: HaCat; assay: as above; details: Five cell lines viability, CellTiter-Glo ATP luminescence, 48-72 h; max response: hits give low values
# Method in brief: as §1
# [4] = tested on: KB-3-1; assay: as above; details: Five cell lines viability, CellTiter-Glo ATP luminescence, 48-72 h; max response: hits give low values
# Method in brief: as §1
# [5] = tested on: NIH3T3; assay: as above; details: Five cell lines viability, CellTiter-Glo ATP luminescence, 48-72 h; max response: hits give low values
# Method in brief: as §1
# [6] = tested on: MCC-13; assay: qHTS assay to identify novel small-molecules to repurpose for Merkel cell carcinoma treatment (AID 1296009); details: MCC and control cell lines, CellTiter-Glo viability, 72 h; series mostly up to 46 µM
# Method in brief: (§2)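 Cells were incubated with compound for 72 hr at 37 degree celsius before CellTiter-Glo addition. Luminescence was normalized with no-cell wells as full cytotoxicity and DMSO as baseline.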
# [7] = tested on: MCC-26; assay: as above; details: MCC and control cell lines, CellTiter-Glo viability, 72 h; series mostly up to 46 µM
# Method in brief: as §2
# [8] = tested on: MKL-1; assay: as above; details: MCC and control cell lines, CellTiter-Glo viability, 72 h; series mostly up to 46 µM
# Method in brief: as §2
# [9] = tested on: HACAT; assay: as above; details: MCC and control cell lines, CellTiter-Glo viability, 72 h; series mostly up to 44.8 µM
# Method in brief: as §2
# % is set by controls: 0 for no effect and ±100 for the full control effect; potency is the fitted concentration of half-maximal effect.
# Note: nearly all actives have a fitted effect of over 60% in size.
smiles,measurement,setting,value
CN1c2cc(O)c(N=NC(N)=O)cc2CC1S(=O)(=O)O (configuration not stated),outcome,[1],inactive
same,max response,[2],2.9%
same,max response,[3],-1.08%
same,outcome,[4],inactive
same,outcome,[5],inactive
same,Potency,[6],inactive
same,Potency,[7],inactive
same,Potency,[8],inactive
COc1cccc(-c2ccc(NC(=O)C3=C(C(=O)O)CCC3)c(F)c2)c1,max response,[1],-3.86% and -6.53%
same,Potency,[2],7.43 µM (active) and 6.51 µM (active)
same,outcome,[3],inactive
same,max response,[4],-19.3%
same,Potency,[9],inactive
same,Potency,[6],inactive
same,Potency,[7],inactive
CNC(=O)c1cc(Oc2ccc(NC(=O)Nc3cc(C(C)(C)C)nn3-c3ccc4ncccc4c3)c(F)c2)ccn1,Potency,[1],13.2 µM (active) and 18.4 µM (active)
same,Potency,[2],23.5 µM (active)
same,Potency,[3],7.31 µM (active)
same,Potency,[4],9.35 µM (active) and 5.17 µM (active)
same,Potency,[5],2.96 µM (active)
same,Potency,[6],inactive
same,Potency,[8],inactive
Nc1nccc(Oc2ccc(NC(=O)c3c[nH]cc(-c4ccc(F)cc4)c3=O)cc2F)c1Cl,Potency,[1],18.7 µM (active)
same,Potency,[2],11.8 µM (active) and 13 µM (active)
same,max response,[3],-25.3%
same,Potency,[4],23.5 µM (active) and 18.4 µM (active)
same,Potency,[5],16.6 µM (active)
same,Potency,[6],inactive
same,Potency,[8],5260 nM (active)
COc1cc2nccc(Oc3ccc(NC(=O)C4(C(=O)Nc5ccc(F)cc5)CC4)cc3)c2cc1OC,Potency,[1],1.48 µM (active) and 13 µM (active)
same,Potency,[2],14.8 µM (active) and 16.4 µM (active)
same,Potency,[3],16.6 µM (active) and 25.9 µM (active)
same,Potency,[4],23.5 µM (active)
same,Potency,[5],332 nM (active) and 1.64 µM (active)
same,Potency,[8],2960 nM (active)
NCC(=O)Nc1ccc(-n2nc(C(F)(F)F)cc2-c2ccc3c(ccc4ccccc43)c2)cc1,max response,[1],-6.6%
same,Potency,[2],166 nM (active) and 1.46 µM (active)
same,max response,[3],-18.9%
same,Potency,[4],26.4 µM (active) and 23.1 µM (active)
same,max response,[5],-0.49%
same,Potency,[6],inactive
same,Potency,[8],inactive
CC(C)Nc1cc(C(F)(F)F)cc2nc(NC(=O)c3cccnc3)nn12,max response,[1],-10.3% and 1%
same,max response,[2],-16.8%
same,max response,[3],-1.8%
same,outcome,[4],inactive
same,max response,[5],3.06% and -1.67%
same,Potency,[6],inactive
same,Potency,[7],inactive
same,Potency,[8],inactive
Cc1[nH]nc2ccc(-c3cncc(OC[C@@H](N)Cc4ccccc4)c3)cc12,Potency,[1],2.64 µM (active) and 5.8 µM (active)
same,Potency,[2],209 nM (active) and 651 nM (active)
same,Potency,[3],1.32 µM (active) and 411 nM (active)
same,Potency,[4],0.332 µM (active)
same,Potency,[5],3.72 µM (active) and 7.31 µM (active)
same,Potency,[6],4180 nM (active)
same,Potency,[7],6620 nM (active)
same,Potency,[8],1870 nM (active)
C=CCn1c(=O)c2cnc(Nc3ccc(N4CCN(C)CC4)cc3)nc2n1-c1cccc(C(C)(C)O)n1,max response,[1],-7.63%
same,Potency,[2],235 nM (active) and 920 nM (active)
same,Potency,[3],332 nM (active) and 1.64 µM (active)
same,Potency,[4],0.264 µM (active)
same,Potency,[5],469 nM (active) and 1.16 µM (active)
same,Potency,[6],6620 nM (active)
same,Potency,[8],662 nM (active)
CC1(C)O[C@@H]2C[C@@H]3[C@H]4C[C@@H](F)C5=CC(=O)C=C[C@]5(C)[C@@]4(F)[C@@H](O)C[C@]3(C)[C@]2(C(=O)CO)O1,max response,[1],-20%
same,max response,[2],-3.12%
same,max response,[3],-6.44%
same,outcome,[4],inactive
same,max response,[5],-12.4%
same,Potency,[6],inactive
same,Potency,[8],inactive
CN1CCN(Cc2ccc(NC(=O)Nc3ccc(Oc4cc(NC(=O)C5CC5)ncn4)cc3)cc2C(F)(F)F)CC1,Potency,[1],418 nM (active) and 1.3 µM (active)
same,Potency,[2],0.184 µM (active)
same,Potency,[3],743 nM (active) and 920 nM (active)
same,Potency,[4],132 nM (active) and 206 nM (active)
same,Potency,[5],0.59 µM (active)
same,Potency,[6],2350 nM (active)
same,Potency,[7],1180 nM (active)
same,Potency,[8],372 nM (active)
CN(C)CC=CC(=O)Nc1cc2c(Nc3ccc(F)c(Cl)c3)ncnc2cc1O[C@H]1CCOC1,Potency,[1],3.32 µM (active)
same,Potency,[2],1.32 µM (active)
same,max response,[3],-151%
same,Potency,[4],4.18 µM (active)
same,Potency,[5],3.72 µM (active)
same,Potency,[8],14800 nM (active)
Cc1nc2ccc(CN(C)c3ccc(C(=O)N[C@@H](CCC(=O)O)C(=O)O)s3)cc2c(=O)[nH]1,max response,[1],-19.7%
same,Potency,[2],0.0473 µM (active)
same,Potency,[3],0.0332 µM (active)
same,max response,[4],1.14%
same,Potency,[5],0.119 µM (active)
same,Potency,[7],inactive
